sdo1 growth: growth rescue of sdo1-depleted yeast, primary screen, S. cerevisiae, bone marrow failure model; S. cerevisiae sdo1-depleted JHY4D growth rescue, OD600 30 h; stronger effect = higher value; pdr5 snq2 efflux-pump mutant strain; z-score at 10 µM; 0.21% of 140,000 active; AID 817, 2007;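 active = z-score above 3 at both the 24 hr and the 30 hr optical density reads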
sEH inh: soluble epoxide hydrolase inhibitors, primary screen, biochemical, human sEH; recombinant human sEH enzymatic activity assay; 0.34% of 91,000 active; inhibition, % at 2 µM; in the data active = inhibition above about 80%
Target sequence (P34913 whole entry, looked up): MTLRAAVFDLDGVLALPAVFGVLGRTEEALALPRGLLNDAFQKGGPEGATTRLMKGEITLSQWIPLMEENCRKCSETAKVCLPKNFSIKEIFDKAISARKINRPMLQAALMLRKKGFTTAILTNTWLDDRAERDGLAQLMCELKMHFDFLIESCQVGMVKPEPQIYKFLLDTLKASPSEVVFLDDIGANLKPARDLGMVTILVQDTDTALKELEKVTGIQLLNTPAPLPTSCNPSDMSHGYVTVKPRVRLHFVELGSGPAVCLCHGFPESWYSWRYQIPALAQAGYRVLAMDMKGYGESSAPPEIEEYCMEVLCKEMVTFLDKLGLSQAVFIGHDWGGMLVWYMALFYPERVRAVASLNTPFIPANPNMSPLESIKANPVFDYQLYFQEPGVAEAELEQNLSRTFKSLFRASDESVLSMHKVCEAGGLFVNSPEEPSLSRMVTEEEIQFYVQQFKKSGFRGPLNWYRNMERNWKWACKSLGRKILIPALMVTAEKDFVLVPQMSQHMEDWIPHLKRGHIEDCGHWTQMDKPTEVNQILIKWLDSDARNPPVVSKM
sEH act: soluble epoxide hydrolase activators, primary screen, biochemical, human sEH. Bifunctional epoxide hydrolase 2 (Homo sapiens), P34913. purified human sEH enzymatic activity, activator screen. activation, % at 2 µM. 0.04% of 91,000 active. AID 717, 2007; in the data active = activation above about 37%
Measles CPE: compounds protecting cells from measles virus cytopathic effect, primary screen, measles RdRp inhibitor project, single point, MLSMR library, absorbance; Measles virus-infected cells, CPE protection; protection (pct of control), % at 4 µM; 1.5% of 140,000 active; in the data active = protection mostly above about 24%, no sharp cut-off; inactive = mostly below about 26%
SDO1 rescue DR: SDO1-depleted yeast growth rescue, concentration-response, diseases of bone marrow failure, JHY4D, OD600; shares compounds with sdo1 growth; S. cerevisiae JHY4D (SDO1-depleted) growth rescue, 30 h; stronger effect = higher value; efflux-deficient strain, SNQ2 and PDR5 mutated; OD recovery (no concentration beside the values); 44% of 440 active; AID 949, 2007;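 active = yeast growth recovered at 30 hours, either rising with dose fitted slope above 0.001 or with average optical density gain above 0.07, some results past the limit were not filed as active; inactive = growth falling with dose or no effect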
Each line names hits and unclear results; the compound was inactive in the other large screens (follow-up assays come after a bar, where shown). Most compounds without a hit are left out; they make up all but 1.9% or so of the library.

COc1ccc(/C=C/C(=O)NCCOc2ccccc2OC)cc1	none (no result: sEH inh, sEH act)
Cc1cccnc1NC(=O)C12CCC(C)(C(=O)O1)C2(C)C (configuration not stated)	none
COc1ccc2nc3ccccc3nc2c1NC(=O)c1ccc(Cl)cc1Cl	none (no result: sEH inh, sEH act) | SDO1 rescue DR inactive
Brc1ccccc1OCCOCCOc1cccc2cccnc12	none
CCOc1ccc(CSCCNC(=S)Nc2ccccc2)cc1	none (no result: sEH inh, sEH act)
CCCN1C=CC(=C2C(=O)c3ccccc3C2=O)C=C1	none (no result: sEH inh, sEH act)
CC(=O)C1C(c2ccc(F)cc2)C2C(C)=NN=C2CC1(C)O (configuration not stated)	sdo1 growth 9.7 (no result: sEH inh, sEH act) | SDO1 rescue DR 0.072
O=S(=O)(O)c1nc2ccccc2n1CCOc1ccccc1	sdo1 growth 8.3 | SDO1 rescue DR inactive
CCCCOC(=O)Nc1ccc(S(=O)(=O)Nn2cnnc2)cc1	sdo1 growth 3.7, Measles CPE 18 (no result: sEH inh, sEH act) | SDO1 rescue DR 0.12
COC(=O)C1=C(C)NC(C)=C(C(=O)OC)C1c1ccc(OC(=O)c2ccco2)cc1	sdo1 growth 10 | SDO1 rescue DR 0.079
CC(=O)c1cccc(NC(=S)NC(=O)C(C)C)c1	none
Brc1ccc(NC2=Nc3ccccc3CC2)cc1	sdo1 growth 13 | SDO1 rescue DR 0.075
Cc1nc(S(=O)(=O)N2CCOCC2)c(C#N)c(C)c1Cl	sdo1 growth 3.8 | SDO1 rescue DR 0.087
COc1ccc(OC)c(NC(=S)NCCN2CCOCC2)c1	sdo1 growth 3.9 (no result: sEH inh, sEH act) | SDO1 rescue DR inactive
Clc1ccc(-n2c(SC/C=C/c3ccccc3)nnc2-c2cccnc2)cc1	none
CC(C)CCn1nnnc1C(c1ccc(F)cc1)N1CCC(C(N)=O)CC1 (configuration not stated)	sdo1 growth 3.5 (no result: sEH inh, sEH act) | SDO1 rescue DR inactive
O=C(Oc1cccnc1)c1ccc([N+](=O)[O-])cc1	none (no result: sEH inh, sEH act)
N#C/C(=C\c1ccc(-c2ccc(Br)cc2)o1)C(=O)NCCc1c[nH]c2ccccc12	none (no result: sEH inh, sEH act)
CCN=C1S/C(=C\c2cn(CC)c3ccccc23)C(=O)N1CC	sdo1 growth 7.9 (no result: sEH inh, sEH act) | SDO1 rescue DR 0.092
S=C(Nc1ccccc1)Nc1nc2ccccc2n1CCOc1ccc(Br)cc1	sdo1 growth 7.6 (no result: sEH inh, sEH act) | SDO1 rescue DR 0.089
COc1cc(-c2cc(C(=O)Nc3c(Cl)cc(Cl)cc3Cl)c3ccccc3n2)cc(OC)c1OC	none (no result: sEH inh, sEH act)
O=C(c1ccco1)N1CCN(CCOCCOc2cccc3ccccc23)CC1	none
CCOC(=O)c1c(NC(=O)c2ccc(-n3cnnn3)cc2)sc2c1CCCC2	none (no result: sEH inh, sEH act)
Nc1nc(-c2ccco2)c(-c2ccco2)s1	sdo1 growth 13 | SDO1 rescue DR 0.071
CC12CCC(C(=O)Nc3nccs3)(OC1=O)C2(C)C (configuration not stated)	sdo1 growth 3 | SDO1 rescue DR 0.091
O=C(N/N=C/c1ccco1)c1cc(-c2ccccc2)n[nH]1	none
CCN(Cc1ccccc1)C(=O)C1CCC(CNc2c(N3CCOCC3)c(=O)c2=O)CC1 (configuration not stated)	none
Cn1cc(Br)c(C(=O)Nc2c(F)c(F)c(F)c(F)c2F)n1	none (no result: sEH inh, sEH act)
O=C(O)C1C2CCC(O2)C1C(=O)Nc1cnn(Cc2ccccc2)c1 (configuration not stated)	none
COc1ccc(CCN2C(=O)c3cccc4cccc(c34)C2=O)cc1OC	none | SDO1 rescue DR 0.094
Cc1ccc2c(c1)C1OCCC1C1N2C(=O)C2C(C(=O)O)C3C=CC21O3 (configuration not stated)	none
COc1cc2c(cc1OC)C(=O)CCS2	none
Cc1ccc(C(=O)NCCCN2CCOCC2)o1	none | SDO1 rescue DR inactive
Cc1ccccc1-n1nnnc1SC1CCOC1=O (configuration not stated)	none (no result: sEH inh, sEH act)
Cc1cc(C(=O)Nc2sc3c(c2C#N)CCC(C)C3)cs1 (configuration not stated)	none | SDO1 rescue DR inactive
C=C(C)C(=O)NC1=NN(c2ccccc2)C(=O)C1	none (no result: sEH inh, sEH act)
O=C(CCN1C(=O)c2ccccc2C1=O)Nc1ccc2c(c1)OCCO2	none | SDO1 rescue DR 0.076
COc1ccc(C(=O)SC2=NCCS2)cc1	none
COc1ccc(-c2noc(CN3CCN(c4ccccc4)CC3)n2)cc1	none (no result: sEH inh, sEH act)
N#CC(C(=O)C1CCCCC1)c1nc2ccccc2[nH]1 (configuration not stated)	sdo1 growth 8.8 | SDO1 rescue DR inactive
COC(=O)C(C)N(C(=O)c1cccc(Cl)c1)c1c(C)cccc1C (configuration not stated)	sdo1 growth 5.6 | SDO1 rescue DR inactive
COc1ccc(CC(NC(C)=O)C(=O)NC2CCN(S(=O)(=O)c3cccc4ccccc34)CC2)cc1OC (configuration not stated)	none | SDO1 rescue DR 0.097
O=C(CNC(=S)N(Cc1ccccc1)Cc1cccnc1)NC1CC1	none (no result: sEH inh, sEH act)
Nc1nc(NC(=O)c2ccco2)nn1-c1ccccc1	sdo1 growth 3.1 (no result: sEH inh, sEH act) | SDO1 rescue DR inactive
Cc1cc(NC(=O)c2ccccc2-c2ccccc2C(=O)O)no1	none (no result: sEH inh, sEH act)
CCS(=O)(=O)Nc1ccc(-c2nnc(SCC(=O)c3cccc(OC)c3)o2)cc1	none
O=C(CSc1nnc(SCC(=O)c2ccco2)s1)c1ccco1	none | SDO1 rescue DR inactive
CN1CCN(CC(=O)Nc2ccc(OCc3ccccc3)cc2)CC1	sdo1 growth 4.4 | SDO1 rescue DR inactive
CN1C(=O)c2cccc(NC(=O)Cc3ccccc3)c2C1=O	none
COc1ccc(C)cc1NC(=O)COCC(=O)O	none
CNC(=O)c1cc2cc(OC)ccc2oc1=O	none
CNC(=O)c1cc2cc(OC)ccc2oc1=N	sdo1 growth 12 (no result: sEH inh, sEH act) | SDO1 rescue DR 0.1
Cc1nc(CS(=O)(=O)c2ccccc2)cc(N2CCOCC2)n1	sdo1 growth 12 | SDO1 rescue DR 0.069
CC(NC(=O)c1sc2ccccc2c1Cl)C1CCCO1 (configuration not stated)	sdo1 growth 4 (no result: sEH inh, sEH act) | SDO1 rescue DR inactive
Cc1ccc(S(=O)(=O)NNC(=O)C(O)(c2ccccc2)c2ccccc2)cc1	none (no result: sEH inh, sEH act)
O=[N+]([O-])c1ccccc1/C=N/n1c(-c2cccnc2)n[nH]c1=S	none (no result: sEH inh, sEH act)
CC1CCN(C(c2ccccc2)c2nnnn2C(C)(C)C)CC1 (configuration not stated)	none (no result: sEH inh, sEH act)
CC(O)(C#CCN1CCCC1)c1ccccc1 (configuration not stated)	none
O=C(NCCc1ccccc1)C(=O)NCc1ccncc1	none (no result: sEH inh, sEH act)
CCS(=O)(=O)Nc1ccc(-c2nnc(SCC(=O)c3ccc(NC(C)=O)c(OC)c3)o2)cc1	none | SDO1 rescue DR inactive
Cc1ccc(-c2[nH]nc3c2C(c2cccnc2)C(C#N)=C(N)O3)cc1 (configuration not stated)	none (no result: sEH inh, sEH act)
Cc1cccc(NC(=O)Cc2ccc(F)cc2)c1	sdo1 growth 6.8 | SDO1 rescue DR 0.075

Screens from PubChem.
